Here are results for 3 compounds from PubChem BioAssay (EPA / NIEHS).

Active and inactive are the calls of the source. How the source made its calls: active means hit-call score of the fitted dose curve at least 0.9, where 1 is the maximum; inactive means score below 0.9.

Read-out in assay [1]: Transforming growth factor beta 1 (TGFb1), TGFB1 (gene 7040)
In words: BSK_KF3CT_TGFb1: BioMAP Diversity Plus: KF3CT Assay for Transforming growth factor beta 1 (TGFb1) Biomarker Activity (AID 2283072). The conditions noted are these: primary human keratinocytes with fibroblasts; actives raise or lower the signal. The procedure, abridged: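 KF3CT co-culture (keratinocytes + fibroblasts), 24 h exposure → TGF-b1 ELISA → bidirectional fit, DMSO = baseline. Parallel SRB total-protein staining (0.1% SRB, 10% TCA fixation, 560 nm) for cytotoxicity.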

Read-out in assay [2]: C-C motif chemokine 2 (Homo sapiens) (UniProt P13500)
In words: BSK_KF3CT_MCP1: BioMAP Diversity Plus: KF3CT Assay for Monocyte Chemoattractant Protein 1 (MCP1/CCL2) Biomarker Activity (AID 2283073). The conditions noted are these: primary human keratinocytes with fibroblasts; actives raise or lower the signal. The procedure, abridged: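 KF3CT skin co-culture (keratinocytes/foreskin fibroblasts), 24 h post-dose; MCP-1 by ELISA; gain/loss of signal fit bidirectionally vs DMSO baseline.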

Read-out in assay [3]: urokinase plasminogen activator (uPA), PLAU (gene 5328)
In words: BSK_KF3CT_uPA: BioMAP Diversity Plus: KF3CT Assay for urokinase plasminogen activator (uPA) Biomarker Activity (AID 2283075). The conditions noted are these: primary human keratinocytes with fibroblasts; actives raise or lower the signal. The procedure, abridged:
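Skin co-culture (keratinocytes + foreskin fibroblasts), human primary; 24 h post-dose; uPA by ELISA; gain/loss fit vs DMSO baseline.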

Read-out in assay [4]: CD40, CD40 (gene 958)
In words: BSK_LPS_CD40: BioMAP Diversity Plus: LPS Assay for CD40 Biomarker Activity (AID 2283076). The conditions noted are these: primary human HUVEC with PBMC; actives raise or lower the signal. In short, it runs like this: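 ELISA readout of CD40 in HUVEC/PBMC co-culture (BSK_LPS system), 24 h post-dosing; bidirectional curve fit, DMSO baseline; parallel SRB total-protein staining for cytotoxicity.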

Read-out in assay [5]: E-selectin (Homo sapiens) (UniProt P16581)
In words: BSK_LPS_Eselectin: BioMAP Diversity Plus: LPS Assay for Eselectin Biomarker Activity (AID 2283077). The conditions noted are these: primary human HUVEC with PBMC; actives raise or lower the signal. In short, it runs like this:
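ELISA readout of E-selectin, 24 h post-dose, HUVEC + PBMC co-culture (LPS system). Gain or loss of signal vs DMSO baseline, bidirectional fit.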

Read-out in assay [6]: Interleukin-8 (IL8), CXCL8 (gene 3576)
In words: BSK_LPS_IL8: BioMAP Diversity Plus: LPS Assay for Interleukin-8 (IL8) Biomarker Activity (AID 2283078). The conditions noted are these: primary human HUVEC with PBMC; actives raise or lower the signal. In short, it runs like this: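 HUVEC + PBMC co-culture, LPS-activated; test chemicals dosed, IL-8 read by ELISA at 24 h. Bidirectional curve fit vs DMSO baseline (gain or loss of signal).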

Assay [7] in a line: BSK_LPS_SRB: Viability Assessment in the BioMAP Diversity Plus: LPS Assay (AID 2283079).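 Further: total protein by sulforhodamine B absorbance as a cytotoxicity measure; measured one day after compound addition.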 The conditions noted are these: primary human HUVEC with PBMC. In short, it runs like this: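 HUVEC + PBMC co-culture, LPS-stimulated; compound 24 h. 10% TCA fix, 0.1% SRB stain, A560. Bidirectional fit vs DMSO.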
Read-out in assay [8]: Interleukin-1 alpha (IL1a), IL1A (gene 3552)
In words: BSK_LPS_IL1a: BioMAP Diversity Plus: LPS Assay for Interleukin-1 alpha (IL1a) Biomarker Activity (AID 2283080). The conditions noted are these: primary human HUVEC with PBMC; actives raise or lower the signal. The procedure, abridged: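 HUVEC/PBMC co-culture, LPS system; 24 h after dosing; IL-1a by ELISA; gain or loss of signal fitted bidirectionally vs DMSO baseline.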

Read-out in assay [9]: Monocyte Chemoattractant Protein-1 (MCP1), CCL2 (gene 6347)
In words: BSK_LPS_MCP1: BioMAP Diversity Plus: LPS Assay for Monocyte Chemoattractant Protein-1 (MCP1) Biomarker Activity (AID 2283081).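 On AC50: secreted MCP-1 protein quantified by ELISA in culture supernatant.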 The conditions noted are these: primary human HUVEC with PBMC; actives raise or lower the signal. In short, it runs like this:
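ELISA read-out of MCP-1 after 24 h chemical dosing of a human umbilical vein endothelial cell/peripheral blood mononuclear cell co-culture stimulated with LPS. Gain or loss of signal fitted relative to DMSO controls.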

The nature of assay [10]: BSK_LPS_PGE2: BioMAP Diversity Plus: LPS Assay for Prostaglandin E2 (PGE2) Biomarker Activity (AID 2283082).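 On AC50: secreted prostaglandin E2 measured by ELISA in LPS-stimulated co-culture.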 The conditions noted are these: primary human HUVEC with PBMC; actives raise or lower the signal. The procedure, abridged:
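Compounds were added to the LPS co-culture of endothelium and PBMC, and PGE2 was measured by ELISA after 24 h. Responses in either direction were fitted with DMSO as baseline.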

Read-out in assay [11]: Tissue Factor, F3 (gene 2152)
In words: BSK_LPS_TissueFactor: BioMAP Diversity Plus: LPS Assay for Tissue Factor Biomarker Activity (AID 2283084). The conditions noted are these: primary human HUVEC with PBMC; actives raise or lower the signal. The procedure, abridged: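 HUVEC/PBMC co-culture, LPS-activated; CD142 ELISA read 24 h post-dose; bidirectional curve fit vs DMSO negative control.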

Read-out in assay [12]: Tumor necrosis factor (Homo sapiens) (UniProt P01375)
In words: BSK_LPS_TNFa: BioMAP Diversity Plus: LPS Assay for Tumour Necrosis Factor alpha (TNFa) Biomarker Activity (AID 2283085).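 On AC50: TNFa protein level quantified by ELISA in the co-culture.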 The conditions noted are these: primary human HUVEC with PBMC; actives raise or lower the signal. The procedure, abridged: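 Cells (umbilical vein endothelium plus peripheral blood mononuclear cells) were dosed with chemical, incubated 24 h, then TNFa was quantified by ELISA; values derive from bidirectional fitting with DMSO as baseline.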

Read-out in assay [13]: Vascular cell adhesion molecule 1 (VCAM1), VCAM1 (gene 7412)
In words: BSK_LPS_VCAM1: BioMAP Diversity Plus: LPS Assay for Vascular cell adhesion molecule 1 (VCAM1) Biomarker Activity (AID 2283086). The conditions noted are these: primary human HUVEC with PBMC; actives raise or lower the signal. The procedure, abridged:
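Cells are dosed in an LPS-stimulated endothelial/mononuclear co-culture and, after 24 h, VCAM-1 is quantified by ELISA. Activity in either direction is fitted relative to the DMSO negative control.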

Read-out in the next assay: CD38, CD38 (gene 952)
In words: BSK_SAg_CD38: BioMAP Diversity Plus: SAg Assay for CD38 Biomarker Activity (AID 2283087). The conditions noted are these: primary human HUVEC with PBMC; actives raise or lower the signal. In short, it runs like this: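 CD38 quantified by ELISA (fluorescence) in a superantigen-activated endothelial cell–PBMC co-culture at 24 h post-dose. Activity fitted in both directions relative to DMSO; parallel SRB and Alamar Blue cytotoxicity read-outs.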

Read-out in assay [14]: CD40, CD40 (gene 958)
In words: BSK_SAg_CD40: BioMAP Diversity Plus: SAg Assay for CD40 Biomarker Activity (AID 2283088). The conditions noted are these: primary human HUVEC with PBMC; actives raise or lower the signal. The procedure, abridged: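 HUVEC/PBMC co-culture, 24 h post-dose; CD40 by ELISA, fluorescence intensity; bidirectional fit vs DMSO negative control.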

Read-out in another assay: CD69, CD69 (gene 969)
In words: BSK_SAg_CD69: BioMAP Diversity Plus: SAg Assay for CD69 Biomarker Activity (AID 2283089).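 On AC50: cell surface CD69 protein quantified by ELISA with fluorescence detection.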 The conditions noted are these: primary human HUVEC with PBMC; actives raise or lower the signal. The procedure, abridged: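 HUVEC co-cultured with PBMC were dosed with chemical, and CD69 was measured by ELISA with fluorescence read-out 24 h later. Bidirectional curve fitting used DMSO as negative control and activity baseline.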

Read-out in assay [15]: E-selectin (Homo sapiens) (UniProt P16581)
In words: BSK_SAg_Eselectin: BioMAP Diversity Plus: SAg Assay for Eselectin Biomarker Activity (AID 2283091). The conditions noted are these: primary human HUVEC with PBMC; actives raise or lower the signal. In short, it runs like this: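 E-selectin ELISA readout at 24 h post-dosing in human umbilical vein endothelial cell/PBMC co-culture; gain or loss of signal fitted relative to DMSO baseline.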

Read-out in assay [16]: Matrix Metallopeptidase 9 (MMP9), MMP9 (gene 4318)
In words: BSK_KF3CT_MMP9: BioMAP Diversity Plus: KF3CT Assay for Matrix Metallopeptidase 9 (MMP9) Biomarker Activity (AID 2283074).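 On AC50: MMP9 protein level quantified by ELISA in the co-culture.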 The conditions noted are these: primary human keratinocytes with fibroblasts; actives raise or lower the signal. In short, it runs like this: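 ELISA read-out of MMP-9 at 24 h post-dosing in a co-culture of human skin keratinocytes and foreskin fibroblasts. Gain or loss of signal was fitted in both directions against DMSO.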

Read-out in assay [17]: Monocyte Chemoattractant Protein-1 (MCP1), CCL2 (gene 6347)
In words: BSK_SAg_MCP1: BioMAP Diversity Plus: SAg Assay for Monocyte Chemoattractant Protein-1 (MCP1) Biomarker Activity (AID 2283090). The conditions noted are these: primary human HUVEC with PBMC; actives raise or lower the signal. In short, it runs like this: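 Values derive from bidirectional fitting of ELISA-measured MCP1 against DMSO controls. Readings were taken 24 h after dosing human vascular endothelial cells co-cultured with peripheral blood mononuclear cells under superantigen stimulation.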

The term AC50 denotes the midpoint of the concentration-response curve, whichever way the signal moves.

E-selectin (Homo sapiens), sequence (P16581 whole entry, looked up): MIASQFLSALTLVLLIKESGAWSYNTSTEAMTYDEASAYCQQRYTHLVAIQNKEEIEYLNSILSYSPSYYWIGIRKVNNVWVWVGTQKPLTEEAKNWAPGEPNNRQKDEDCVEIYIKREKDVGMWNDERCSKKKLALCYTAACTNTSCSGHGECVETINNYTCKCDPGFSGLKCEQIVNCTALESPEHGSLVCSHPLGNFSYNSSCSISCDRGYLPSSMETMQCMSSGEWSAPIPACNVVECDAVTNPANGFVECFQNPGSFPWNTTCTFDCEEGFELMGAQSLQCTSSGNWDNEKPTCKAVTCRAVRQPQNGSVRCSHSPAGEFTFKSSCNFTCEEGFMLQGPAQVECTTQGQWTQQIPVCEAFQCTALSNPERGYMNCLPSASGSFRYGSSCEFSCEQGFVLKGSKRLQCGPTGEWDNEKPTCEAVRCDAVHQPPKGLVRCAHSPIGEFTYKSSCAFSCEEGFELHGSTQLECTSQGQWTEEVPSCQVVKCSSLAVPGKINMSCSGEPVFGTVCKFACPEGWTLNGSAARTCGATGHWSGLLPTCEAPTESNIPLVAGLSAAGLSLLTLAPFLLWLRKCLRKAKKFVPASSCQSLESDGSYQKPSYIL
Tumor necrosis factor (Homo sapiens), sequence (P01375 whole entry, looked up): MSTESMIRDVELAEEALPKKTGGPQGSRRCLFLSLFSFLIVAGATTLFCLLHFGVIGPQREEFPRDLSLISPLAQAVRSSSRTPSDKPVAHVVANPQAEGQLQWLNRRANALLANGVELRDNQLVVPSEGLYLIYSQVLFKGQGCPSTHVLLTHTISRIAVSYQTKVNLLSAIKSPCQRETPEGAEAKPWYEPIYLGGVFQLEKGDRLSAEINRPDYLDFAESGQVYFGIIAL

Take `Nc1ccc2c(c1)C(=O)c1ccccc1C2=O`: the outcome in assay [1] was “inactive”; in [2], “inactive”; in [3] it was “inactive”; with CD40, CD40 (gene 958) [4] it was “inactive”; in [5], “inactive”; in assay [6] it was “inactive”. For the same compound, the outcome in assay [7] was “inactive”; in assay [8], “inactive”; in assay [9] it was “inactive”; in [11], “inactive”; in [13], “inactive”; in the assay with CD38, CD38 (gene 952), “inactive”. For the same compound, the outcome with CD40, CD40 (gene 958) [14] is “inactive”; with CD69, CD69 (gene 969) it was “inactive”; in assay [15], “inactive”. Besides, the AC50 in [10] is 3.36 µM (active); in [12] it was 5.74 µM (active).
Consider `c1cc(-c2ccncc2)ccn1`, for which the outcome in assay [1] was “inactive”; in assay [2] it was “inactive”; in [16] it was “inactive”; with CD40, CD40 (gene 958) [4] it was “inactive”; in assay [5], “inactive”; in [6], “inactive”. Besides, the result in assay [7], in assay [8], in assay [9], in assay [10], in [11] and in assay [12] was inactive. Also, the outcome in assay [13] was “inactive”; with CD38, CD38 (gene 952) it was “inactive”; in the assay with CD40, CD40 (gene 958) [14], “inactive”; in the assay with CD69, CD69 (gene 969), “inactive”; in assay [17], “inactive”; in [15] it was “inactive”.
On to `COc1cc(-c2nc(NC(=O)c3cc4cc(C)cc(C)c4n3CC(=O)O)sc2CCC2CCCCC2)c(OC)cc1Cl`, for which the AC50 in assay [1] is 1.68 µM (active); in assay [2], 1.38 µM (active); in [16], 1.68 µM (active); with CD40, CD40 (gene 958) [4], 3.16 µM (active); in [5], 8.51 µM (active); in [6], 12.2 µM (active). Moreover, the AC50 in assay [7] was 4.61 µM (active); in assay [8] it was 4.69 µM (active); in [9], 3.25 µM (active); in assay [10], 3.97 µM (active); in [11], 6.36 µM (active); in [13], 5.07 µM (active). The half-maximal activity concentration (AC50) with CD38, CD38 (gene 952) was 3.43 µM (active); in the assay with CD40, CD40 (gene 958) [14], 3.21 µM (active); with CD69, CD69 (gene 969), 3.95 µM (active); in assay [15], 5.48 µM (active).
